The values that follow come from PubChem BioAssay (EPA / NIEHS).

Calls of active or inactive are those of the source. Rule for the calls: active = hit-call score of the fitted dose curve at least 0.9, where 1 is the maximum; inactive = score below 0.9.

In general, AC50 refers to the concentration giving half of the maximal activity seen.

Read-out in this test: Human Leukocyte Antigen - DR isotype (HLADR), HLA-DRA (gene 3122)
The experiment in a line: BSK_3C_HLADR: BioMAP Diversity Plus: 3C Assay for Human Leukocyte Antigen - DR isotype (HLADR) Biomarker Activity (AID 2283019). Conditions: primary human endothelial cells (HUVEC); actives raise or lower the signal. The protocol:
BSK_3C is a cell-based, multiplexed-readout assay that uses umbilical vein endothelium, a human vascular primary cell, with measurements taken at 24 hours after chemical dosing in a 96-well plate.BSK_3C_HLADR is an assay component measured in the BSK_3C assay. It measures HLA-DR antibody related to regulation of gene expression using ELISA technology.Data from the assay component BSK_3C_HLADR was analyzed into 1 assay endpoint. This assay endpoint, BSK_3C_HLADR, was analyzed with bidirectional fitting relative to DMSO as the negative control and baseline of activity. Using a type of binding reporter, gain or loss-of-signal activity can be used to understand changes in the signaling as they relate to the gene HLA-DRA. Furthermore, this assay endpoint can be referred to as a primary readout, because this assay has produced multiple assay endpoints where this one serves a signaling function. To generalize the intended target to other relatable targets, this assay endpoint is annotated to the cell adhesion molecules intended target family, where the subfamily is MHC Class II.
The levels of cell surface (or secreted, indicated by the prefix "s") biomarker endpoints were measured by ELISA. Overt cytotoxicity to cells in confluent adherent cultures (all systems other than the BT system) was assessed by measuring total protein levels using sulforhodamine B (SRB) staining in parallel cultures at the time of biomarker measurements, indicated as SRB endpoints. For proliferation assays for adherent cell types, individual cell types are cultured at sub-confluence and relative cell numbers quantified by SRB staining at time points optimized for each system (48 h: 3C and CASM3C systems; 72 h: BT and HDF3CGF systems; 96 h: SAg system). SRB was performed by staining cells with 0.1% SRB after fixation with 10% TCA and reading wells at 560 nm.Viability and proliferation of PBMC (T cells) was quantified by Alamar Blue reduction for the SAg and BT systems. For PBMC viability (referred to as PBMC Cytotoxicity within the assay endpoint names), cells were plated (75,000/well in a 96-well plate) and then chemical samples added for 1 h before addition of activators, SEB and TSST-1 (20 ng/mL final concentration each). Cells were incubated for 90 h. Then, Alamar Blue (20 uL/well) (Invitrogen, Cat DAL1100) was added for 6 h, and the plates were read with a fluorescence microplate reader at 546/580 nm (excitation/emission). For PBMC proliferation, cells were plated and activated as above but incubated for only 16 h prior to addition of Alamar Blue. Plates were read after 6 h.
In the case of `CC1(C)NC(=O)NC1=O`, the outcome was inactive. As for `C1CCC(SSC2CCCCC2)CC1`, the AC50 was 20 µM (active). As for `Cc1cccc([N+](=O)[O-])c1C`, the outcome was inactive. Still for that read-out and setting: the entry for `CCCCCCOCCO` is “inactive”; for `CCCCCCCCCCCCCCCC` it is “inactive”; for `CC(=O)Oc1ccccc1C(=O)O` it is “inactive”.

For the compound `CCCCC(CC)COC(=O)CC(C(=O)OCC(CC)CCCC)S(=O)(=O)O` (stereo not given), the AC50 is 37.9 µM (active).

For the compound `COc1cc(-c2nc(NC(=O)c3cc4cc(C)cc(C)c4n3CC(=O)O)sc2CCC2CCCCC2)c(OC)cc1Cl`, the AC50 is 3.08 µM (active). Turning to `CC(=O)C(C)=CC1C(C)=CCCC1(C)C` (stereo not given), the result was inactive. As for `C[Si]1(C)O[Si](C)(C)O[Si](C)(C)O[Si](C)(C)O1`, the result was inactive. For `CCOC(=O)CCC(=O)OCC`, the outcome was inactive. Same read-out and setting: the entry for `C=CCOC(=O)c1ccccc1C(=O)OCC=C` is “inactive”.

Take `O=C(O)Cc1ccccc1Nc1c(Cl)cccc1Cl`: the result was inactive. Consider `COc1ccc(S(=O)(=O)N2C(=O)[C@@](c3ccccc3OC)(N3C[C@H](O)C[C@H]3C(=O)N(C)C)c3cc(Cl)ccc32)c(OC)c1`, for which the AC50 was 32.6 µM (active). Consider `CCCCCCCC=O`, for which the outcome was inactive. Take `Cc1cc(NC(=O)C(=O)O)cc(C)c1Oc1ccc(O)c2c1CCC2`: the outcome was inactive.

`Cc1ccc(N(C)C)cc1`: the result was inactive. Turning to `FC(F)(F)C(F)(F)C(F)(F)C(F)(F)C(F)(F)C(F)(F)CCI`, the result was inactive. As to `O=C(O)CCCCC(=O)O`, the outcome was inactive. On to `CCCCCCCCCCCCCO`, for which the AC50 was 35.8 µM (active). In the case of `COc1cc(S(=O)(=O)O)c(C)cc1N=Nc1c(O)ccc2cc(S(=O)(=O)O)ccc12`, the outcome was inactive. The same measure, in the same setting: the entry for `CCCCCCCCCCO` is “inactive”; for `CCNc1cccc(C)c1` it is “inactive”; for `CCCCc1ccc2c(n1)[C@@H](c1ccc(OC)cc1C[C@H](C)C(=O)O)[C@H](C(=O)O)[C@H]2c1ccc2c(c1)OCO2` it is “inactive”. Same read-out and setting: then `CCCCCC(=O)O`, with “inactive”. On the same count and under the same terms, the entry for `COc1cc(C=O)ccc1O` is “inactive”.

On to `CCOc1ccc2c(c1)C(C)=CC(C)(C)N2`, for which the result was inactive. Still for that read-out and setting: the entry for `Nc1ccc(S(=O)(=O)c2ccc(N)cc2)cc1` is “inactive”.

Turning to `Nc1ccccc1N`, the AC50 was 20 µM (active). As for `Cc1ccccc1Cl`, the result was inactive. On the same count and under the same terms, then `C=CCc1ccc(O)c(OC)c1`, with “inactive”; and `O=c1[nH]cc(F)c(=O)[nH]1`, with “inactive”; and `Cc1cccc(Nc2cc(Cl)nc(SCC(=O)O)n2)c1C`, with “inactive”.

Consider `CCCCCCC(=O)OCC`, for which the outcome was inactive. The same measure, in the same setting: the entry for `COC(=O)c1ccc(O)cc1` is “inactive”; for `C[C@]12C=CC(=O)C=C1CC[C@@H]1[C@@H]2C(=O)C[C@@]2(C)[C@H]1CC[C@]2(O)C(=O)CO` it is “inactive”.

Turning to `COCCOCCOC`, the result was inactive. Regarding `CC(=O)OC/C=C(\C)CCC=C(C)C`, the result was inactive.

As for `Cc1cccc(C)c1O`, the result was inactive.

As for `O=C(N[C@@H](Cc1ccccc1)[C@@H](O)C(=O)N1C[C@@H](O)[C@@H](O)C1)c1cc2cc(Cl)ccc2[nH]1`, the result was inactive.
